12-hLO inh: blocks human 12-lipoxygenase activity. purified 12-hLO, xylenol orange hydroperoxide absorbance. P18054. Potency, µM (titrated, usually from 57.1 µM), most hits filed as inhibitors. AID 1452. 150,000 compounds, 0.12% hits; active = well fitted inhibition curve with a large enough effect; inconclusive = small, poorly fitted or top-dose-only effect; note: nearly all actives have a fitted effect of over 55% in size
Target sequence (P18054 whole entry, looked up): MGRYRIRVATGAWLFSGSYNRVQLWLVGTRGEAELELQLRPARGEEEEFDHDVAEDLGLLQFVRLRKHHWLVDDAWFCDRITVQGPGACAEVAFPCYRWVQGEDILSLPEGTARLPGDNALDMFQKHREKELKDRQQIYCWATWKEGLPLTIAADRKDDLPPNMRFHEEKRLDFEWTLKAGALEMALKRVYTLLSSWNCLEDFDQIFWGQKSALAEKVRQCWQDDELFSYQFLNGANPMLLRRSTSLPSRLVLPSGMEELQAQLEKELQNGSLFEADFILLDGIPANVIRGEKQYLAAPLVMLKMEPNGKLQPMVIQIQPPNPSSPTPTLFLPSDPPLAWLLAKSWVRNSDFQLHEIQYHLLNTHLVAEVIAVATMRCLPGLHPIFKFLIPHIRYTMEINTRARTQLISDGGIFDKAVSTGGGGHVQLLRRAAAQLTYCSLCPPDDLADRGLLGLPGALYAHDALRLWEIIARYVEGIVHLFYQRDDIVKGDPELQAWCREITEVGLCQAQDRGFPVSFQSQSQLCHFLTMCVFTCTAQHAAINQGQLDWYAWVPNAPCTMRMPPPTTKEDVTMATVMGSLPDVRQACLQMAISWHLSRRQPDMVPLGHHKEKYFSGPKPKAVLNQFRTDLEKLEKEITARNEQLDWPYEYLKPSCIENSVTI
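Lipoxygenase turnover measured by absorbance at 573 and 405 nm after Fe-XO development. Human 12hLO 150 nM, arachidonate 40 uM, pH 7.0 Hepes buffer with detergent; 15 min compound preincubation, 30 min reaction.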
ALDH1A1 inh: ALDH1A1 (human) enzyme inhibition; AID 1030; Purified ALDH1A1, NADH fluorescence, propionaldehyde substrate; P00352; Potency, µM (doses to about 75.3 µM), hits mostly inhibitors; 220,000 compounds, 7.3% hits
LMNA splice mod: changes lamin A minigene splicing in HeLa cells | Potency, µM (titrated, usually from 46.1 µM), hits mostly inhibitors | 200,000 compounds, 0.01% hits | AID 1487 | HeLa LMNA splicing GFP/RFP minigene ratio, 48 h; active = well fitted inhibition curve with a large enough effect in the signal ratio, with a control signal flat, not every such curve was filed as active; inconclusive = small, poorly fitted or top-dose-only effect, or effect the other way, or a change in a side signal; the % refers to the signal ratio
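S3 HeLa cells stably expressing lamin A-EGFP splicing minigene plus DsRed2, 600 cells/well, 48 h compound exposure at 37C. Laser-scanning cytometry; analysed as GFP (500-530 nm)/RFP (575-640 nm) total intensity ratio; 0.5% DMSO vehicle.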
PNC inhibitor: inhibitors of perinucleolar compartment assembly. PC3M PTB-GFP, PNC prevalence imaging, 16 h; active compounds read low. activity change (PNC), negative = inhibition, % at 10 µM. 140,000 compounds, 3.1% hits;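 active = readout at or below -70, meaning at least 70% loss of cells showing the perinucleolar compartment, a nuclear body marking cancer cells; inconclusive = readout between -30 and a set limit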
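Read-out is percentage of cells bearing a perinucleolar compartment, from automated 20x imaging of fixed, Hoechst-stained PC3M PTB-GFP cells. Cells were seeded 4 h, then exposed 16 h to compound (23 nl of library stock) in duplicate plates.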
HPGD inh: blocks human HPGD enzyme activity; P15428; purified HPGD, NADH fluorescence kinetic, PGE2 substrate; Potency, µM, usual class: inhibitors; 150,000 compounds, 4.3% hits; AID 894
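20 nM HPGD preincubated 15 min at room temperature with compound in 50 mM Tris-HCl pH 8, 0.01% Tween 20. Started with 1 mM NAD+ and 30 uM prostaglandin E2; NADH fluorescence (360/450 nm) read 5 times over 30-s intervals, last minus first.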
Numbers stand for hits; 0 = inactive; ? = inconclusive; - = no result shown; [ ] = remark or other dose. Hits are enriched below; roughly 10% of the tested compounds scored in any of these assays. Unless noted, calls come from the whole dose curve; as a rule, active = well fitted inhibition curve with a large enough effect (not every such curve was filed as active); inconclusive = small, poorly fitted or top-dose-only effect, or another doubt; inactive = no such curve, though single readings can be large or run the other way.

SMILES | 12-hLO inh | ALDH1A1 inh | LMNA splice mod | PNC inhibitor | HPGD inh
CCOC(=O)C1=C(Cc2ccc(OC)cc2)C(=O)c2ccccc2C1=O | 0 | ? | ? | 0 | 32µM
Cc1ccc(Nc2c(-c3ccc(N4CCOCC4)cc3)nc3ncccn23)cc1 | 0 | ? | 0 | 0 | 0
COc1ccc(C(=O)/C=C/Nc2ccc([N+](=O)[O-])cc2)cc1 | 0 | 40µM | 0 | 0 | 0
CN(C(=S)Nc1ccc(SC(F)F)cc1)c1ccc(O)cc1 | 0 | 6.31µM | ? | 0 | 0
O=C(O)c1cc(NS(=O)(=O)c2ccc(N3CCOCC3)c([N+](=O)[O-])c2)cc(C(=O)O)c1 | 0 | 0 | 0 | 0 | 0
Cc1ccc(S(=O)(=O)NNC(=O)c2sc3nc(C)cc(C)c3c2-n2cccc2)cc1 | 0 | 0.141µM | 0 | -89.7 | 0
Cc1ccc2nc(C)c(C(=O)NN=C3CCCCCC3)n2c1 | - | 7.9µM | 0 | - | -
CCOc1ccc(CCNc2ncnc3onc(-c4ccc(F)cc4)c23)cc1OCC | - | - | 0 | - | -
COc1ccc(O[C@H]2C=C[C@@H](c3ccccc3)O[C@H]2COC(=O)CC/C(C)=N\O[C@@H](C)CN2CCCc3nc(C)c(C)cc32)cc1 | - | 0[13.5 µM] | - | - | -
COc1cccc(CN(Cc2ccco2)C(c2ccc(F)cc2)c2nnnn2C(C)(C)C)c1 (configuration not stated) | 0 | ? | ? | ? | 0
COn1c(SC2CCCCC2)nc2ccccc2c1=O | 0 | 32µM | ? | ? | 32µM
CC(C)[C@@H](CC(=O)N[C@@H]1CCNC[C@H]1C(=O)N[C@H](CC(=O)N[C@@H](CCC(=O)O)CC(=O)O)Cc1ccccc1)NC(=O)C[C@H](Cc1ccccc1)NC(=O)[C@@H]1CNCC[C@H]1N | 0 | 0 | - | - | 0
COc1ccc(NC(=O)N2CCC3(CC2)CCN(C(=O)c2cc(C(F)(F)F)cc(C(F)(F)F)c2)CC3)cc1 | 0 | 0 | - | - | 0
O=C(NCC1CCCO1)c1ccc(S(=O)(=O)N2CCC(c3nc4ccc(Cl)cc4[nH]3)CC2)cc1 (configuration not stated) | 0 | 0 | ? | -100.0 | 0
CCn1c(=O)c2c(nc3n2CCCN3CCc2ccccc2)n(C)c1=O | 0 | 0 | 0 | 0 | 0
O=C(CC(Nc1ccccc1Cl)C(=O)OCC(=O)c1cccs1)c1ccccc1 (configuration not stated) | 0 | 25µM | 0 | 0 | 0
Cc1ccc(OCCNC(=O)/C=C/c2ccco2)cc1C | - | 11µM | - | - | -
CC(C)(C)NC(=O)CSc1nncn1NCc1c(Cl)cccc1Cl | 0 | 0 | 0 | -100 | 0
COC(=O)c1cc(=O)nc2sc3cc(OC)ccc3n12 | 0 | 16µM | 0 | ? | 0
COc1ccc(N=C2SC(CC(=O)Nc3ccc(F)cc3)C(=O)N2Cc2ccco2)cc1 (configuration not stated) | 0 | 3.55µM | ? | 0 | 0
S=C(Nc1ccccc1)N1CCCCC1 | 0 | 0 | 0 | 0 | 0
CN[C@]1(C)[C@H]2CC[C@@H](C2)C1(C)C | 0 | 0 | ? | - | 0
Cc1nc2ccccc2c(=O)n1NS(C)(=O)=O | 0 | 0 | 0 | -112.2 | 0
COc1ccc(CCNC(=O)COC(=O)C23CC4CC(CC(C4)C2)C3)cc1 | 0 | 22µM | 0 | 0 | 0
Cc1cc(N2CCN(c3ccccc3)CC2)n2nnnc2n1 | 0 | 0 | 0 | 0 | 0
SMILES | 12-hLO inh | ALDH1A1 inh | LMNA splice mod | PNC inhibitor | HPGD inh
S=c1[nH]nc(-c2ccncc2)n1/N=C/c1cccc2ccccc12 | 0 | 0 | 0 | 0 | 0.32µM
Cc1cc(N2CCC(C)CC2)c(F)cc1[N+](=O)[O-] | 0 | 10µM | 0 | 0 | 0
COc1ccc(C(=O)N2CCN(S(=O)(=O)c3ccc(F)cc3)CC2)cc1OC | - | 0 | 0 | - | -
CO[C@H]1COC(=O)[C@H](C)COC(=O)C/C=C\[C@@H](C)[C@H](OC)COC(=O)C/C=C\[C@@H]1C | - | 0[13.5 µM] | - | - | -
COn1c(SC(C)C)nc2ccccc2c1=O | 0 | 0 | 0 | 0 | 0
COc1cc2c(cc1OC)C(c1cccnc1)CC(=O)N2 (configuration not stated) | 0 | 0 | 0 | -82 | 0
CC(C)(C)NC(=S)NNC(=O)c1cccc(Br)c1 | - | 11µM | ? | - | -
C=CCNC(=S)NS(=O)(=O)c1cccs1 | - | 17.8µM | 0 | - | -
COCCNC(=O)C(C)OC(=O)c1cc2occc2n1C (configuration not stated) | 0 | 32µM | 0 | 0 | 14µM
O=C(O)CCCC[C@H]1CCSS1 | 0 | - | - | - | -
Clc1cc(Sc2ccc(Br)cc2)nnc1-c1ccccc1 | 0 | 1µM | ? | 0 | 0
Oc1ccc(C2CNCCc3c2cc(O)c(O)c3Cl)cc1 (configuration not stated) | - | ? | ? | - | 0
CCOC(=O)c1ccc(NC(=O)c2cnc3c(-c4ccc(F)cc4)c(C)nn3c2C)cc1 | - | - | 0 | - | -
CC(C)n1cc(C(=O)c2ccccc2O)cc(C#N)c1=O | - | 0 | ? | - | -
Cc1sc(N2C(=O)C3C4C=CC(C4)C3C2=O)c(C#N)c1C (configuration not stated) | 0 | ? | 0 | ? | 0
NC(=O)c1ccsc1NC(=O)c1coc2ccccc2c1=O | - | 0 | 0 | - | -
Cn1cccc1Cc1nnc(SCC(=O)Nc2ccc3c(c2)OCCO3)n1-c1ccc(F)cc1 | 0 | 20µM | ? | 0 | 0
COCCn1ccc2c(OCC(=O)Nc3cccc(OC)c3)cccc2c1=O | - | - | 0 | - | -
COC(=O)c1scc(-c2ccc(C)cc2)c1S(=O)(=O)Nc1cc(Cl)ccc1C | - | - | 0 | - | -
COc1ccc(-n2c(C)cc(C3=NNC(=NC4CC4)SC3)c2C)cc1 | - | ? | 0 | - | -
COc1ccccc1NC(CC(=O)c1ccccc1)C(=O)OCC(=O)c1ccc(C)cc1 (configuration not stated) | 0 | 10µM | 0 | 0 | 0
COCCCNC(=O)CN(c1cccc(Cl)c1)S(C)(=O)=O | 0 | 2µM | 0 | ? | 0
O=c1c2ccccc2nc(COc2ccccc2)n1/N=C/c1cn[nH]c1-c1ccccc1 | 0 | 0 | ? | 0 | 0
CCCC(=O)Nc1sc2c(c1C#N)CCCC2 | 0 | ? | 0 | ? | 0
O=C(CCN1C(=O)c2ccccc2S1(=O)=O)Nc1ccccc1 | - | 0 | 0 | - | -
SMILES | 12-hLO inh | ALDH1A1 inh | LMNA splice mod | PNC inhibitor | HPGD inh
O=C(O)CSC1CC(=O)N(c2ccc(Cl)c(Cl)c2)C1=O (configuration not stated) | 0 | 3.2µM | 0 | ? | 0
COc1ccc(C2c3[nH]c4ccccc4c3CCN2C(=O)c2ccc(=O)n(C)n2)c(F)c1 (configuration not stated) | - | 0 | - | - | -
COc1ccccc1NC(CC(=O)c1ccccc1)C(=O)OCC(=O)c1ccc(C)c(C)c1 (configuration not stated) | 0 | 7.08µM | 0 | ? | 0
Cc1cc[n+](-c2[nH]c(=O)sc2/C=N/NC([S-])=Nc2ccccc2)cc1 | 0 | 25µM | 0 | 0 | 0
O=C1NC(=S)S/C1=C\c1ccc(SCc2ccccc2)o1 | 0 | ? | ? | 0 | 18µM
O=c1cnc2cnc(Oc3cccc(Cl)c3)nc2n1Cc1ccc(F)cc1 | 0 | 0 | - | - | 0
O=C(Cn1nc(C(F)F)cc1C(F)F)NNC(=S)Nc1ccc(F)cc1 | 0 | 0 | 0 | 0 | 0
COc1ccccc1-n1c(=O)n(C)c2c(C(N)=O)nc(-c3cc(OC)c(OC)c(OC)c3)nc21 | - | - | 0 | - | -
CCc1ccc(CN2C(=O)c3ccccc3C2C(=O)NCCc2ccc(OC)c(OC)c2)cc1 (configuration not stated) | - | - | 0 | - | -
CCOC(=O)c1ccc(N2C(=O)CC(NC3CCN(C(=O)c4cccc(Cl)c4)CC3)C2=O)cc1 (configuration not stated) | 0 | 13µM | 0 | 0 | 0
COc1ccc(S(=O)(=O)NCc2ccco2)cc1N(C)S(=O)(=O)c1ccccc1 | - | 0 | - | - | -
CCOc1ccc(C(C)(C)C)cc1S(=O)(=O)N1CCOCC1 | 0 | 3.2µM | 0 | -97 | 0

Compound activity as filed in PubChem.
